# Experimental data: PMC7862700, “An all-to-all approach to the identification of sequence-specific readers for epigenetic DNA modifications on cytosine”
# Key:
# Assay in all cases: DAPPL (digital affinity profiling via proximity ligation, sequencing); 10 mM Tris-HCl pH 7.5, 50 mM NaCl, 1 mM DTT, 4% glycerol, room temperature, 30 min; GST-TFs on glutathione beads, 16-mer random dsDNA library, 0.1% formaldehyde crosslink after washing; high values mean tight binding
# [1] = biological target: T1, FLI1 (Homo sapiens, UniProt Q01543 1-452); settings: protein: recombinant; tags: N-terminal GST; dsDNA, one strand shown
# T1 sequence: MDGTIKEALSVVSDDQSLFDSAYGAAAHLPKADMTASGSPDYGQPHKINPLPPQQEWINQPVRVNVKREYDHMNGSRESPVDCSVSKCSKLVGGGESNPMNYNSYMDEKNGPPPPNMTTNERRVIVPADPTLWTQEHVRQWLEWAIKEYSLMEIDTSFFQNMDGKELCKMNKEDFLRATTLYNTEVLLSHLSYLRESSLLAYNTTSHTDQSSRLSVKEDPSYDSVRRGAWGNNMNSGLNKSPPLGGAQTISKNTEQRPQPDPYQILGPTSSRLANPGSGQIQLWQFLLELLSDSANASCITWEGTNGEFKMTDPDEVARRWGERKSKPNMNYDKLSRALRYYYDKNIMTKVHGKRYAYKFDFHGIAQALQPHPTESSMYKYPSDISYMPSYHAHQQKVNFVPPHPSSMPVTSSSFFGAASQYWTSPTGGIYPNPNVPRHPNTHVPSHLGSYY
# How it was run: (§1)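 Binding signal is given per hexamer as its read frequency for a factor divided by its frequency in the tag-only sample. GST-fused human transcription factors were expressed in yeast, captured on glutathione beads, barcoded with DNA and pooled with that sample, then incubated with 200 nmole of a 16-mer random double-stranded DNA library in Tris/NaCl/DTT/glycerol buffer for 30 min at room temperature. The pools were then washed, crosslinked, proximity-ligated, amplified by PCR and sequenced on an Illumina NextSeq500.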
# [2] = biological target: T2, ELK1 (Homo sapiens, UniProt P19419 1-428); settings: protein: recombinant; tags: N-terminal GST; dsDNA, one strand shown
# T2 sequence: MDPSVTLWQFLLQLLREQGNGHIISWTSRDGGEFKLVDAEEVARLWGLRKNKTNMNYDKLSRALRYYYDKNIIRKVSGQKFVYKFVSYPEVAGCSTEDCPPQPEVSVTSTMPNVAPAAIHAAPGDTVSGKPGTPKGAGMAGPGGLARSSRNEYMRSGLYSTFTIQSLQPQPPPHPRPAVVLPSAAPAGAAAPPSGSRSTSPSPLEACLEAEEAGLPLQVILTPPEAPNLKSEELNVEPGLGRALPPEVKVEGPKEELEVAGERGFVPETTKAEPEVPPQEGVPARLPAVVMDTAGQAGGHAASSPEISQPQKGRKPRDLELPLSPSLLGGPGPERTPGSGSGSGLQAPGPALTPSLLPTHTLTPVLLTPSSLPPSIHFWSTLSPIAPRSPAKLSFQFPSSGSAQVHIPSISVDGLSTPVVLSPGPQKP
# How it was run: as §1
# [3] = biological target: T3, GABPA (Homo sapiens, UniProt Q06546 1-454); settings: protein: recombinant; tags: N-terminal GST; dsDNA, one strand shown
# T3 sequence: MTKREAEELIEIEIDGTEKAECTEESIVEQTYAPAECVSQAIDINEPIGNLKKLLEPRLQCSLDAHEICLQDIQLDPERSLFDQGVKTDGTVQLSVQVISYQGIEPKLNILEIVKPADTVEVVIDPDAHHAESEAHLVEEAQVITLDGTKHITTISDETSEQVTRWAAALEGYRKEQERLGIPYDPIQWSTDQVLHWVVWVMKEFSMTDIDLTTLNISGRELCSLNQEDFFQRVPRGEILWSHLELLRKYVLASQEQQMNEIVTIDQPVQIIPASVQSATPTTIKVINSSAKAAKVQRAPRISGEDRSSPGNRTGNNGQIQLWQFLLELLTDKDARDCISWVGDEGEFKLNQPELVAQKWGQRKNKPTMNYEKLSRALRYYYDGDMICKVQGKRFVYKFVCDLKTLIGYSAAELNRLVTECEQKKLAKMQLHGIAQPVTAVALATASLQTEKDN
# How it was run: as §1
# [4] = biological target: T4, ERG (Homo sapiens, UniProt P11308 1-479); settings: protein: recombinant; tags: N-terminal GST; dsDNA, one strand shown
# T4 sequence: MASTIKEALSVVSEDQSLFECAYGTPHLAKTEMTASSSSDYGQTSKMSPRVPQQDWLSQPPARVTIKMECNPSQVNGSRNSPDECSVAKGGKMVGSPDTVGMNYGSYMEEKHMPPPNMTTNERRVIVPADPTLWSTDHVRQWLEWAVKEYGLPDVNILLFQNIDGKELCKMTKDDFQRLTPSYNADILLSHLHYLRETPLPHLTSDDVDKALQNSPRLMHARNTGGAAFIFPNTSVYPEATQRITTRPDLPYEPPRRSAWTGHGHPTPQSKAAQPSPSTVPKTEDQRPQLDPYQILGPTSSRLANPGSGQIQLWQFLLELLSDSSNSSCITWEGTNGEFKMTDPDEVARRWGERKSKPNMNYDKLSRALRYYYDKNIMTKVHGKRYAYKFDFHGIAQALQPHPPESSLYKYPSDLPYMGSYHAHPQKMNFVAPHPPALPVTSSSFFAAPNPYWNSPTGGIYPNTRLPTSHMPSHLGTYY
# How it was run: as §1
# [5] = biological target: ELF1 (Homo sapiens, UniProt P32519 1-619); settings: protein: recombinant; tags: N-terminal GST; dsDNA, one strand shown
# How it was run: as §1
# [6] = biological target: T5, EHF (Homo sapiens, UniProt Q9NZC4 1-300); settings: protein: recombinant; tags: N-terminal GST; dsDNA, one strand shown
# T5 sequence: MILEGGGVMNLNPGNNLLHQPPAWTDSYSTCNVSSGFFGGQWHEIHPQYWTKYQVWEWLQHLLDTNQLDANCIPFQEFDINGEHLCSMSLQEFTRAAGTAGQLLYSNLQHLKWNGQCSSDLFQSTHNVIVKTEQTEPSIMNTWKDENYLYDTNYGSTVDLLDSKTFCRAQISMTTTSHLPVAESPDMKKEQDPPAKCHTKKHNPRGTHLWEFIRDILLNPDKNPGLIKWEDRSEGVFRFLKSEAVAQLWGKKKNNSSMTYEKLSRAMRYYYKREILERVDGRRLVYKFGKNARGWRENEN
# How it was run: as §1
# [7] = biological target: SPI1 (Homo sapiens, UniProt P17947 1-270); settings: protein: recombinant; tags: N-terminal GST; dsDNA, one strand shown
# How it was run: as §1
# [8] = biological target: SPIB (Homo sapiens, UniProt Q01892 1-262); settings: protein: recombinant; tags: N-terminal GST; dsDNA, one strand shown
# How it was run: as §1
# [9] = biological target: T6, ELK3 (Homo sapiens, UniProt P41970 1-407); settings: protein: recombinant; tags: N-terminal GST; dsDNA, one strand shown
# T6 sequence: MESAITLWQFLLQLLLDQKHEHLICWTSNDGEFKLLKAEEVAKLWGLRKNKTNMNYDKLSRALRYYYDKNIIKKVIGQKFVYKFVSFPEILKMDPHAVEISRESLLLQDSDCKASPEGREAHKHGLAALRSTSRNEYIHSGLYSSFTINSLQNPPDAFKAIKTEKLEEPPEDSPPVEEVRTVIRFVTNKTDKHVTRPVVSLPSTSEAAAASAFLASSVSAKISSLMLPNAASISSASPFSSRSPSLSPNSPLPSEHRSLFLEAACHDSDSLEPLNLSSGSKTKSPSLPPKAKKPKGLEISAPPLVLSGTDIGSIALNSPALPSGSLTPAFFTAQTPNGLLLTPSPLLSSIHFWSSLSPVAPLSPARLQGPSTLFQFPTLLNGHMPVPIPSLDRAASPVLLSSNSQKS
# How it was run: as §1
# [10] = biological target: T7, FEV (Homo sapiens, UniProt Q99581 1-238); settings: protein: recombinant; tags: N-terminal GST; dsDNA, one strand shown
# T7 sequence: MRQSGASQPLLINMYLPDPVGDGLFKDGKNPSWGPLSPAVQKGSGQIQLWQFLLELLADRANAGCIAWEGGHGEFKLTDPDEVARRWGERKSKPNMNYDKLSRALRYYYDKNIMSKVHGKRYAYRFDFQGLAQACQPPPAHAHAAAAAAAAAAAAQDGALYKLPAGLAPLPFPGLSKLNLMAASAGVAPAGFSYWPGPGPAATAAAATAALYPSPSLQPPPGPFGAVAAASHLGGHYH
# How it was run: as §1
# [11] = biological target: ETV5 (Homo sapiens, UniProt P41161 1-510); settings: protein: recombinant; tags: N-terminal GST; dsDNA, one strand shown
# How it was run: as §1
# [12] = biological target: HSF1 (Homo sapiens, UniProt Q00613 1-529); settings: protein: recombinant; tags: N-terminal GST; chain copies: 3; dsDNA, one strand shown
# How it was run: as §1
# [13] = biological target: T8, SPIC (Homo sapiens, UniProt Q8N5J4 1-248); settings: protein: recombinant; tags: N-terminal GST; dsDNA, one strand shown
# T8 sequence: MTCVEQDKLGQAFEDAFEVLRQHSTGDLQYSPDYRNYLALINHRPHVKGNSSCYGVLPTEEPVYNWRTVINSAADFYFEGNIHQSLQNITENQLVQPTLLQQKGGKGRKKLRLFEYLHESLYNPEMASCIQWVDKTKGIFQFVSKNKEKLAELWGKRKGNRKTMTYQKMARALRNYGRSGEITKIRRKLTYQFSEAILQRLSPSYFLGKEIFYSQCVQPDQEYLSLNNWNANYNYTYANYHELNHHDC
# How it was run: as §1
# [14] = biological target: ELF4 (Homo sapiens, UniProt Q99607 1-663); settings: protein: recombinant; tags: N-terminal GST; dsDNA, one strand shown
# How it was run: as §1
# [15] = biological target: T9, ELK4 (Homo sapiens, UniProt P28324-2 1-405); settings: protein: recombinant; tags: N-terminal GST; dsDNA, one strand shown
# T9 sequence: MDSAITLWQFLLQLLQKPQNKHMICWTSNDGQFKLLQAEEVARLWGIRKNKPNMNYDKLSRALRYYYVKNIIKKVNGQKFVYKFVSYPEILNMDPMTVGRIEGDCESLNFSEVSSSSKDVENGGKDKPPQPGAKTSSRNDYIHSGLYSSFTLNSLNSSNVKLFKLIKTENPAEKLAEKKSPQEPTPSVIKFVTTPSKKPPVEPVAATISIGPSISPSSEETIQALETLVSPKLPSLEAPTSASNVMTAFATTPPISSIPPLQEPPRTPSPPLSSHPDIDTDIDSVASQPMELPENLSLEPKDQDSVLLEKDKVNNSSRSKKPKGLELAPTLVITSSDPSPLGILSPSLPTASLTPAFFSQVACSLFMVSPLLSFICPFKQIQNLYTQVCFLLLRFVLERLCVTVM
# How it was run: as §1
# [16] = biological target: T10, ETV2 (Homo sapiens, UniProt O00321 1-342); settings: protein: recombinant; tags: N-terminal GST; dsDNA, one strand shown
# T10 sequence: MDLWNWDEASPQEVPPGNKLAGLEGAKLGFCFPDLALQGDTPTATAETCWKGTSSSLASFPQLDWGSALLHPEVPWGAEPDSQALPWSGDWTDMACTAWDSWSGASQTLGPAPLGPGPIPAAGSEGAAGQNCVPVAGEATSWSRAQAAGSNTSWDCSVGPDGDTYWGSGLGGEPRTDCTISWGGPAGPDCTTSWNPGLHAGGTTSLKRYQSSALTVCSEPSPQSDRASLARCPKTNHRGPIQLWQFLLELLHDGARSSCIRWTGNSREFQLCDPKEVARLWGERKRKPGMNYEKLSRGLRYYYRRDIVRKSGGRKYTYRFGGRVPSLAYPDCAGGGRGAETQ
# How it was run: as §1
# [17] = biological target: T11, ELF3 (Homo sapiens, UniProt P78545 1-371); settings: protein: recombinant; tags: N-terminal GST; dsDNA, one strand shown
# T11 sequence: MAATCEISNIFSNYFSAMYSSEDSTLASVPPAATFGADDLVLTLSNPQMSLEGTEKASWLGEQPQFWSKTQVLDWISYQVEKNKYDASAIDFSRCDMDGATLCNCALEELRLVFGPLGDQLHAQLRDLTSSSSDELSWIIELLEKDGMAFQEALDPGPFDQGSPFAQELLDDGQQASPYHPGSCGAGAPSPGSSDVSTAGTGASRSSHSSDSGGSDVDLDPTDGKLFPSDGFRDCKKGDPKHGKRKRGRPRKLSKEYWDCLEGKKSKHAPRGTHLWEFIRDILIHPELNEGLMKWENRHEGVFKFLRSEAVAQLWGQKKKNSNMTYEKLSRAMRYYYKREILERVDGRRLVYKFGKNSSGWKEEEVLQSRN
# How it was run: as §1
# [18] = biological target: CRX (Homo sapiens, UniProt O43186 1-299); settings: protein: recombinant; tags: N-terminal GST; dsDNA, one strand shown
# How it was run: as §1
# [19] = biological target: ETV1 (Homo sapiens, UniProt P50549 1-477); settings: protein: recombinant; tags: N-terminal GST; dsDNA, one strand shown
# How it was run: as §1
# ELF1, sequence (P32519 whole entry): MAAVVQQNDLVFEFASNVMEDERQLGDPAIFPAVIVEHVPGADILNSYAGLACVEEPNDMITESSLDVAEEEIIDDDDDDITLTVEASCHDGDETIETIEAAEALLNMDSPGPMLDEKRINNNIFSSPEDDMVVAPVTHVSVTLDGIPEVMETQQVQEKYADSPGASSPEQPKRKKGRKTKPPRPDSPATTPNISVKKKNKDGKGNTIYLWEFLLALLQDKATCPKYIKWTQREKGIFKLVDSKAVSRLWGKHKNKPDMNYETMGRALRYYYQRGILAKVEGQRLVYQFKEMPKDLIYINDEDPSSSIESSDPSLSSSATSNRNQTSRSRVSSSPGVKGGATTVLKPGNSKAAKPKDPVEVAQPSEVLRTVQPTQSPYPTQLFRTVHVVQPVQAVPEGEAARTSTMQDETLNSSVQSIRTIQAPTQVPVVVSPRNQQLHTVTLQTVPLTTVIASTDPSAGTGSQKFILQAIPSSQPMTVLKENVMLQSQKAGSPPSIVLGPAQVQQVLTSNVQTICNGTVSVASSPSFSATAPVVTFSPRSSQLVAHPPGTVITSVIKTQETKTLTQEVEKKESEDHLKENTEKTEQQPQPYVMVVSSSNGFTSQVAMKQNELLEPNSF
# CRX, sequence (O43186 whole entry): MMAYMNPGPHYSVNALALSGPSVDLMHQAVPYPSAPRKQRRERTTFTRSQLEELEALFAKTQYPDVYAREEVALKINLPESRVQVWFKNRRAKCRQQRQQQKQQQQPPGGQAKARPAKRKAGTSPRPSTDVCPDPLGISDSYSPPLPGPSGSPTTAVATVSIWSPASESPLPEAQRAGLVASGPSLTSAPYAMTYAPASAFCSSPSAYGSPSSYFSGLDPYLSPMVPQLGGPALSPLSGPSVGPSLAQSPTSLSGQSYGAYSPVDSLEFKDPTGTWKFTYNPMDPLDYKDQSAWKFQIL
# SPIB, sequence (Q01892 whole entry): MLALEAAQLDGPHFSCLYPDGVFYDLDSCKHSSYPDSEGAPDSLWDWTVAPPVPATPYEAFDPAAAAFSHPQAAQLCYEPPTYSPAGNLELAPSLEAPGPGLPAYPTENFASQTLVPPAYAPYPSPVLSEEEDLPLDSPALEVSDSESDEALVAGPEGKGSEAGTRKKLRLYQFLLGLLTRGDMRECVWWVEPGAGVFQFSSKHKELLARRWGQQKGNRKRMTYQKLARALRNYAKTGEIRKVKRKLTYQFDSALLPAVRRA
# ELF4, sequence (Q99607 whole entry): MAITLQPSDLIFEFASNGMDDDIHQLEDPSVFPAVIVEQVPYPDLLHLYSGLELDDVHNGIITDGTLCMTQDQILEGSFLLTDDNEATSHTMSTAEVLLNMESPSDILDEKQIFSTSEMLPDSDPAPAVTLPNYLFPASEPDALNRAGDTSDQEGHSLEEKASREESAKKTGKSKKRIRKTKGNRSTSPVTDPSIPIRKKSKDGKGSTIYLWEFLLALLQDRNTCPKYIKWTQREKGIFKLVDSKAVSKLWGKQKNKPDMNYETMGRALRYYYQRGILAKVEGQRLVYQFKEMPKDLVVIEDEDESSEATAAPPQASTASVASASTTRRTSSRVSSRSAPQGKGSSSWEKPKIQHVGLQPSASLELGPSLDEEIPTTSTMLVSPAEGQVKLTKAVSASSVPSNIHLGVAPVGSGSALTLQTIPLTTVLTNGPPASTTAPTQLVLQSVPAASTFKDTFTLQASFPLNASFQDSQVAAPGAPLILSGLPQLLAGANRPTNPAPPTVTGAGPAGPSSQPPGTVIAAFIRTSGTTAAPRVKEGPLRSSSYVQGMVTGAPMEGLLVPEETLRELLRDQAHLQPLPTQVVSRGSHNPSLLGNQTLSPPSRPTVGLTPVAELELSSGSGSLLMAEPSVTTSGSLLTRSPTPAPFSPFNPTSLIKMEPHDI
# HSF1, sequence (Q00613 whole entry): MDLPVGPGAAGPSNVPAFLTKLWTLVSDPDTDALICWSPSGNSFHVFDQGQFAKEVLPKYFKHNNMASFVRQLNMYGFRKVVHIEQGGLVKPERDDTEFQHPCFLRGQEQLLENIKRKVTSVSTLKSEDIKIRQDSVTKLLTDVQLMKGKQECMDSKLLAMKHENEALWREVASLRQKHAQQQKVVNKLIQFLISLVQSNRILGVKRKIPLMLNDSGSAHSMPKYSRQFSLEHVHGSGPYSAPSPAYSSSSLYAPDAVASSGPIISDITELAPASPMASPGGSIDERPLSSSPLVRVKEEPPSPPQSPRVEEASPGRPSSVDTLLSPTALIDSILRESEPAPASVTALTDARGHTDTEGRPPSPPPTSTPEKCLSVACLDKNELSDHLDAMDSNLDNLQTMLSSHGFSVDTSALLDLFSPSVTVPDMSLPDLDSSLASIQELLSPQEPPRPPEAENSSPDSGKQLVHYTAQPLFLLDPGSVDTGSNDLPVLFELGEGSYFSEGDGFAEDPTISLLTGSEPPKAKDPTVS
# ETV1, sequence (P50549 whole entry): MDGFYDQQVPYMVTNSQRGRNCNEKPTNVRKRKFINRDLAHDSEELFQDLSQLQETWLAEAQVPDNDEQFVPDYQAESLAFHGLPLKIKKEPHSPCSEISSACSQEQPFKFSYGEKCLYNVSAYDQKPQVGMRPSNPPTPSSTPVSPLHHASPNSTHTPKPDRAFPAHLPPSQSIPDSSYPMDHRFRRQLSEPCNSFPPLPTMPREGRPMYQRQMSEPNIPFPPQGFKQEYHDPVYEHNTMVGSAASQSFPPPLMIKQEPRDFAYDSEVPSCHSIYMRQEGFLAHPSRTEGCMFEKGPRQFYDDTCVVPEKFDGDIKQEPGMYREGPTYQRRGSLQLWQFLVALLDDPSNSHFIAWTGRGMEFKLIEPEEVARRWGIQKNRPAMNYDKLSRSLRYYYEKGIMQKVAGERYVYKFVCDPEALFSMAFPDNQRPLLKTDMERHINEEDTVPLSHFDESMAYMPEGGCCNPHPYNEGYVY
# ETV5, sequence (P41161 whole entry): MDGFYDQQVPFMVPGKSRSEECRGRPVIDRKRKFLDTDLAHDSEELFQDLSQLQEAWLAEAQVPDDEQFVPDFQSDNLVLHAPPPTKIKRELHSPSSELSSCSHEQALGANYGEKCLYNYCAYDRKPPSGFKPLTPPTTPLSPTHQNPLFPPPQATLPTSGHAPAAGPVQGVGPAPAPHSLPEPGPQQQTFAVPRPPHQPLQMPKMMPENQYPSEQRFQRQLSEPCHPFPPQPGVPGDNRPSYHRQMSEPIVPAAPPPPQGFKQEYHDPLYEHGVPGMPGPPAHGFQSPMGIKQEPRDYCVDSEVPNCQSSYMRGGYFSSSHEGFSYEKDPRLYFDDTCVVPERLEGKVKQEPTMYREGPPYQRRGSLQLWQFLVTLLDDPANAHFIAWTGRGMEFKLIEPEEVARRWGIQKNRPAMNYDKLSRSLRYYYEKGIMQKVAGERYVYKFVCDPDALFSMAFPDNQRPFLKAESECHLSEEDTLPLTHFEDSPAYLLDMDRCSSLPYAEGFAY
sequence,measurement,setting,value
GATGCT,binding signal,[1],"1.18 fold enrichment (6-mer frequency, TF over GST control)"
same,binding signal,[2],"1.11 fold enrichment (6-mer frequency, TF over GST control)"
same,binding signal,[3],"1.14 fold enrichment (6-mer frequency, TF over GST control)"
same,binding signal,[4],"1.12 fold enrichment (6-mer frequency, TF over GST control)"
same,binding signal,[5],"1.12 fold enrichment (6-mer frequency, TF over GST control)"
same,binding signal,[6],"1.25 fold enrichment (6-mer frequency, TF over GST control)"
same,binding signal,[7],"1.23 fold enrichment (6-mer frequency, TF over GST control)"
same,binding signal,[8],"1.22 fold enrichment (6-mer frequency, TF over GST control)"
same,binding signal,[9],"1.2 fold enrichment (6-mer frequency, TF over GST control)"
same,binding signal,[10],"1.23 fold enrichment (6-mer frequency, TF over GST control)"
same,binding signal,[11],"1.29 fold enrichment (6-mer frequency, TF over GST control)"
same,binding signal,[12],"1.13 fold enrichment (6-mer frequency, TF over GST control)"
same,binding signal,[13],"1.35 fold enrichment (6-mer frequency, TF over GST control)"
same,binding signal,[14],"1.26 fold enrichment (6-mer frequency, TF over GST control)"
same,binding signal,[15],"1.28 fold enrichment (6-mer frequency, TF over GST control)"
same,binding signal,[16],"1.18 fold enrichment (6-mer frequency, TF over GST control)"
same,binding signal,[17],"1.3 fold enrichment (6-mer frequency, TF over GST control)"
same,binding signal,[18],"1.06 fold enrichment (6-mer frequency, TF over GST control)"
same,binding signal,[19],"1.27 fold enrichment (6-mer frequency, TF over GST control)"
